Results taken from article PMC7862700, “An all-to-all approach to the identification of sequence-specific readers for epigenetic DNA modifications on cytosine”.

Experiments:
Assay in all cases: DAPPL (digital affinity profiling via proximity ligation, sequencing); 10 mM Tris-HCl pH 7.5, 50 mM NaCl, 1 mM DTT, 4% glycerol, room temperature, 30 min; GST-TFs on glutathione beads, 16-mer random dsDNA library, 0.1% formaldehyde crosslink after washing; high values mean tight binding
Conditions in all cases: protein: recombinant; tags: N-terminal GST; dsDNA, one strand shown
[1] = biological target: T1, FLI1 (Homo sapiens, UniProt Q01543 1-452)
T1 sequence: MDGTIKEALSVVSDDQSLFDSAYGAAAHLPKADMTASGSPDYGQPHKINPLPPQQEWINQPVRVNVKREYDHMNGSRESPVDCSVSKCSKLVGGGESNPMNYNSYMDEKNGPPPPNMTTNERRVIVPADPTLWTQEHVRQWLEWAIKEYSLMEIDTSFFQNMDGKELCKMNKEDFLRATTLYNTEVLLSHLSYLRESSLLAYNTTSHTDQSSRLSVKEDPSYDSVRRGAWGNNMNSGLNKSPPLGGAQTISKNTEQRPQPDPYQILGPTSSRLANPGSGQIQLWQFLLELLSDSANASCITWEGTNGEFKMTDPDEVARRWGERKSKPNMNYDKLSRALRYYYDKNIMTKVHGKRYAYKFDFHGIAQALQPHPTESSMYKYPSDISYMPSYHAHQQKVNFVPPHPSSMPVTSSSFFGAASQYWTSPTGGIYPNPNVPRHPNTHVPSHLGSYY
Method in brief: (§1)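 Yeast served to express human transcription factors as GST fusions, which were then captured on glutathione beads and labelled with DNA barcodes. Pooled with a tag-only sample, they were incubated with 200 nmole of a 16-mer random double-stranded DNA library for 30 min at room temperature in Tris/NaCl/DTT/glycerol buffer, washed, crosslinked with 0.1% formaldehyde, ligated by proximity, amplified by PCR and sequenced. Dividing each hexamer's read frequency for a factor by its frequency for the tag-only sample gives the binding signal.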

[2] = biological target: ELF1 (Homo sapiens, UniProt P32519 1-619)
Method in brief: as §1

[3] = biological target: T2, EHF (Homo sapiens, UniProt Q9NZC4 1-300)
T2 sequence: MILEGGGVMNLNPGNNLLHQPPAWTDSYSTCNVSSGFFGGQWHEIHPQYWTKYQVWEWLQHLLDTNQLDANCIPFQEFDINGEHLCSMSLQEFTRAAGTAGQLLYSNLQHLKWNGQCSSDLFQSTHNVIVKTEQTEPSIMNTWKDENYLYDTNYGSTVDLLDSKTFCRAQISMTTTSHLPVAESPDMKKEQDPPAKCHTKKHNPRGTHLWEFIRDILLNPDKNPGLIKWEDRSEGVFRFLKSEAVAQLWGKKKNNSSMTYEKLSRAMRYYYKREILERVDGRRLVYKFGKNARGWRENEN
Method in brief: as §1

[4] = biological target: T3, ELK3 (Homo sapiens, UniProt P41970 1-407)
T3 sequence: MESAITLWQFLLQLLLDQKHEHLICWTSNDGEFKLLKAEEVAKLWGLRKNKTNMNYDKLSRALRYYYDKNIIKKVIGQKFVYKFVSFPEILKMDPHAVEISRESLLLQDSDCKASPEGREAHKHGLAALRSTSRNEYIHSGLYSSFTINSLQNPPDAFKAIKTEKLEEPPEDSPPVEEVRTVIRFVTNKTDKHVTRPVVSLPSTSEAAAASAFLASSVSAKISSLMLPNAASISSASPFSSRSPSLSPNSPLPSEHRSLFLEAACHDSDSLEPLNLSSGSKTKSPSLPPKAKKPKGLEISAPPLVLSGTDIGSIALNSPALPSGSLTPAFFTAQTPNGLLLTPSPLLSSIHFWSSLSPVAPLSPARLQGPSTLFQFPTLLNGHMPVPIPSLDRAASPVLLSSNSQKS
Method in brief: as §1

[5] = biological target: T4, SPIC (Homo sapiens, UniProt Q8N5J4 1-248)
T4 sequence: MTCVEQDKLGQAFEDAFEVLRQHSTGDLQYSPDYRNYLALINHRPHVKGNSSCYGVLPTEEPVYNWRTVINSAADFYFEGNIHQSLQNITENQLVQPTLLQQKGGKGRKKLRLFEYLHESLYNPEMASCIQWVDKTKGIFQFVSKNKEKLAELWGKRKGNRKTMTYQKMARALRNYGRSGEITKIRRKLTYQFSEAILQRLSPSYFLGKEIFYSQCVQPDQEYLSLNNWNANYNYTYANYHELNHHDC
Method in brief: as §1

[6] = biological target: ELF4 (Homo sapiens, UniProt Q99607 1-663)
Method in brief: as §1

[7] = biological target: T5, ELK4 (Homo sapiens, UniProt P28324-2 1-405)
T5 sequence: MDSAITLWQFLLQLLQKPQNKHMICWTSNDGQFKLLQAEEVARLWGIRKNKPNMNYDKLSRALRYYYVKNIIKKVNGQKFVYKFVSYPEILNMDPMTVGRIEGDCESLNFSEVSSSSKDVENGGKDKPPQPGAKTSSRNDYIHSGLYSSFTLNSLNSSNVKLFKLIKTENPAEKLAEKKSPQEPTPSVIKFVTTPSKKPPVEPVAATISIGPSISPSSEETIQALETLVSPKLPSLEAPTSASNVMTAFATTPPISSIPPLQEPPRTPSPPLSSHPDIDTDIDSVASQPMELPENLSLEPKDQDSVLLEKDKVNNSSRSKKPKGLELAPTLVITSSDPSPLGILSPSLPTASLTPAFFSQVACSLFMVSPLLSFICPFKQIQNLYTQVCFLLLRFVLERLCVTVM
Method in brief: as §1

[8] = biological target: T6, ETV2 (Homo sapiens, UniProt O00321 1-342)
T6 sequence: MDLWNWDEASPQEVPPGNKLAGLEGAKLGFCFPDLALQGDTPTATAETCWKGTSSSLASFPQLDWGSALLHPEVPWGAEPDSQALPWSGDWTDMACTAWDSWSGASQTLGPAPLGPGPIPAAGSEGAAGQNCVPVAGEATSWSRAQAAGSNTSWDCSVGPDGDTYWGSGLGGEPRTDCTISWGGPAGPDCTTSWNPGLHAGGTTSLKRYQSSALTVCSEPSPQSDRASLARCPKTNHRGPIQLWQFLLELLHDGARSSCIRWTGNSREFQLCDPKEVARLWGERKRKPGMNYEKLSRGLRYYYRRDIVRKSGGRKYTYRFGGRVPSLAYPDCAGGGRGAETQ
Method in brief: as §1

[9] = biological target: T7, ELF3 (Homo sapiens, UniProt P78545 1-371)
T7 sequence: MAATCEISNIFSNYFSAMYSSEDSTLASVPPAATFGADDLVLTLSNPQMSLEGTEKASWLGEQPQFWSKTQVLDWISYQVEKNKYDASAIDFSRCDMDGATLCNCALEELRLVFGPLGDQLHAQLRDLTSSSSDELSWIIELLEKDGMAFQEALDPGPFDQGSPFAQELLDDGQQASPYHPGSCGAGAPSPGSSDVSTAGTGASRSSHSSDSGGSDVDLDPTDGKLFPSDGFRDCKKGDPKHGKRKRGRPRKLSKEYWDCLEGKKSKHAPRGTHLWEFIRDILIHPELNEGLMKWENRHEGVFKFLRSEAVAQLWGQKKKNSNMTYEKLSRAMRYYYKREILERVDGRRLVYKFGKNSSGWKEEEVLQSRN
Method in brief: as §1

[10] = biological target: T8, ERF (Homo sapiens, UniProt P50548 1-548)
T8 sequence: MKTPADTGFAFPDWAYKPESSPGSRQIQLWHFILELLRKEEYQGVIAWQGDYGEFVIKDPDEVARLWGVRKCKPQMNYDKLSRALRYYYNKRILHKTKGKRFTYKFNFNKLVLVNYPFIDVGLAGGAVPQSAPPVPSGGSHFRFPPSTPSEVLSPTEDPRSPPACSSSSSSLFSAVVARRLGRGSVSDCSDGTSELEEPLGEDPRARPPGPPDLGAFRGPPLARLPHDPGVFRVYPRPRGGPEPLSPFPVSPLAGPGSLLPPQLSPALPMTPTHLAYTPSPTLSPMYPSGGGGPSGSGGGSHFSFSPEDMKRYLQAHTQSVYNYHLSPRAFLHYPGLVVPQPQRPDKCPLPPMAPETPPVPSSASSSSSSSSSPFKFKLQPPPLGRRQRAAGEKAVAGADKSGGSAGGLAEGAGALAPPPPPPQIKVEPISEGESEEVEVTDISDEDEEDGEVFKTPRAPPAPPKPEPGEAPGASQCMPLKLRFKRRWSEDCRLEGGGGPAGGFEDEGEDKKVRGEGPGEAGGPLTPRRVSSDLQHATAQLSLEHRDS
Method in brief: as §1

[11] = biological target: T9, ETS2 (Homo sapiens, UniProt P15036 1-469)
T9 sequence: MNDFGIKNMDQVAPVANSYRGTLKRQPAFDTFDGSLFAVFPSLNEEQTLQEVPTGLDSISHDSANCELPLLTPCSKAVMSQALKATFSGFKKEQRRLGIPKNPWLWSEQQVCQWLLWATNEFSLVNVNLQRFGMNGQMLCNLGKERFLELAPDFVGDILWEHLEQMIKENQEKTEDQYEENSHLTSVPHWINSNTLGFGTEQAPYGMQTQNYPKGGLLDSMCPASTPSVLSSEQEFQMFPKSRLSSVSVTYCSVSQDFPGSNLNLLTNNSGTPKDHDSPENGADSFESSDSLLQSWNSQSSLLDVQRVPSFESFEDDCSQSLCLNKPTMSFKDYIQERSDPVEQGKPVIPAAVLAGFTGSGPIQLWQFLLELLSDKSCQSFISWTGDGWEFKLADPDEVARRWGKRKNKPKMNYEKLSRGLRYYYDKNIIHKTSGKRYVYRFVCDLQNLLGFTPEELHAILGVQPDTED
Method in brief: as §1

[12] = biological target: ETV6 (Homo sapiens, UniProt P41212 1-452)
Method in brief: as §1

Chain of ETV6 (P41212 whole entry): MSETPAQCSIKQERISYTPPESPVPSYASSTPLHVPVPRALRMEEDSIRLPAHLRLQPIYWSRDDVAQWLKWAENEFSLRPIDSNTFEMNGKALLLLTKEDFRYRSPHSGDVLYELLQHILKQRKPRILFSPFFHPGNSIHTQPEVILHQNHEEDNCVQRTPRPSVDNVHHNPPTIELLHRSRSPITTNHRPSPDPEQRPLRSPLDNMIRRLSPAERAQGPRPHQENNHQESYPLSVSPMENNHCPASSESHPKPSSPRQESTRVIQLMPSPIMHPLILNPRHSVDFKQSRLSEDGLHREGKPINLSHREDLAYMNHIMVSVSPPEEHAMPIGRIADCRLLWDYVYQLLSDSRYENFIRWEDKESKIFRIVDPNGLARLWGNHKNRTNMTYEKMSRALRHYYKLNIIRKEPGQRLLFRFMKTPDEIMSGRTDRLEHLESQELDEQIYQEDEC
Chain of ELF4 (Q99607 whole entry): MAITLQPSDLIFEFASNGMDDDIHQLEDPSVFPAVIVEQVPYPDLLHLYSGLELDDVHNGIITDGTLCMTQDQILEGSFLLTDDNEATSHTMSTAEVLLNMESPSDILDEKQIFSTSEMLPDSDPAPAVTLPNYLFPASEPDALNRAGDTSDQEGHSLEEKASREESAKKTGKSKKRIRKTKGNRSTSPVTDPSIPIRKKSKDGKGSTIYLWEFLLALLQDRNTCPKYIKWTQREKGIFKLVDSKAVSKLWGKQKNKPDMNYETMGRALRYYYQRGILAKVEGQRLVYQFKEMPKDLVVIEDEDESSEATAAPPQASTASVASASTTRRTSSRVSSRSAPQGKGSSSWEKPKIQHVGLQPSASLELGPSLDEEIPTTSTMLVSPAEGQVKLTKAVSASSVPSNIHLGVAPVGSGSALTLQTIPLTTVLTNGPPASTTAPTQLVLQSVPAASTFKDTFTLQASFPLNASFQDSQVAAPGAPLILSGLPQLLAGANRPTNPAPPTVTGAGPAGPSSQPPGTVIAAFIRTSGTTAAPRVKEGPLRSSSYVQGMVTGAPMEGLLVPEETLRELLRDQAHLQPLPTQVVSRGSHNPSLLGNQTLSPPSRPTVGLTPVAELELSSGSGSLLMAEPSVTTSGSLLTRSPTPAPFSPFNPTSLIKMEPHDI
Chain of ELF1 (P32519 whole entry): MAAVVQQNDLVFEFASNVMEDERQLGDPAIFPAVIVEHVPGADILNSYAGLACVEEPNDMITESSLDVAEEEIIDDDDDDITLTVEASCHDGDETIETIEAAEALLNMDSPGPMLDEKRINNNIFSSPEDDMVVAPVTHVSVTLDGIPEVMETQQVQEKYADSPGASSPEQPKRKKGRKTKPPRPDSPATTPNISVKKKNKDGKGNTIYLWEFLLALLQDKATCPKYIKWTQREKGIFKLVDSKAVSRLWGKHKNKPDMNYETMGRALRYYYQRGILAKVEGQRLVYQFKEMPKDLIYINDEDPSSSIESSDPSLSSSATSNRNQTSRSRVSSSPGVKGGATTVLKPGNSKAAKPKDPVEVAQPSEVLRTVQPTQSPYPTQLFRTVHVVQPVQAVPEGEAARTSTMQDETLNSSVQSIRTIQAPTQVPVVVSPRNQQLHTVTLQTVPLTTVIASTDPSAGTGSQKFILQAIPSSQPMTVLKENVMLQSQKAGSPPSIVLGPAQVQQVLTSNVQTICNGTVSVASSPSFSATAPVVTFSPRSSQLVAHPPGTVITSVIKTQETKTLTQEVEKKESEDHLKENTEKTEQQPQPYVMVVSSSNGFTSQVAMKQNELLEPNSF

With GATTTA the binding signal [1] was 1.02 fold enrichment (6-mer frequency, TF over GST control), the binding signal [2] was 1 fold enrichment (6-mer frequency, TF over GST control) and the binding signal [3] was 1.11 fold enrichment (6-mer frequency, TF over GST control). The binding signal [4] was 1.08 fold enrichment (6-mer frequency, TF over GST control), the binding signal [5] was 1.02 fold enrichment (6-mer frequency, TF over GST control) and the binding signal [6] was 1.05 fold enrichment (6-mer frequency, TF over GST control). For the same sequence, the binding signal [7] was 1.02 fold enrichment (6-mer frequency, TF over GST control), the binding signal [8] was 1.05 fold enrichment (6-mer frequency, TF over GST control) and the binding signal [9] was 1.02 fold enrichment (6-mer frequency, TF over GST control). The binding signal [10] was 1.02 fold enrichment (6-mer frequency, TF over GST control), the binding signal [11] was 1 fold enrichment (6-mer frequency, TF over GST control) and the binding signal [12] was 1.05 fold enrichment (6-mer frequency, TF over GST control).
